Laboratory results: PubChem BioAssay (NCATS)
Results filed as inconclusive are left out. Active and inactive are the calls of the source. Unless noted, calls follow the shape of the dose curve; as a rule, active = well fitted curve in the direction sought with a large enough effect; inconclusive = small, poorly fitted or top-dose-only effect, or another doubt; inactive = no such curve, though single readings can be large; an effect the other way counts as inactive or inconclusive.

Legend:
[1] = molecular target: Lysosomal acid glucosylceramidase (Homo sapiens) (UniProt P04062); test: Glucocerebrosidase-p2 (AID 348; in the data active = potency below about 10 µM; also: potency is read from the fitted curve at half-maximal effect); conditions: purified GBA, blue fluorogenic substrate, 40 min
In short: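 Compounds titrated from 0.6 nM upwards against 0.2 nM enzyme in pH 5.9 citric acid/KH2PO4, taurocholate, tween-20; blue fluorogenic substrate 80 uM, 40 min room temperature, stopped and read Ex 365/Em 440 for AC50.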

[2] = AP1 Signaling Pathway (AID 357; active = well fitted curve in either direction with a large enough effect, not every such curve was filed as active;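 also: ME-180 reporter cells stimulated with EGF at its EC50 level; % is scaled to controls: 0 for no effect and ±100 for the full control effect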); conditions: ME-180 AP-1-bla reporter, EGF-induced, beta-lactamase ratio, 5 h; at 7.69 µM (top of the series) unless noted
In short: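 In this screen, ME-180 cells in Opti-MEM with 0.5% dialyzed FBS received EC50 EGF and compound titrations for 5 h. AP-1 reporter beta-lactamase was detected via CCF4 ratio, giving AC50 for positive and negative modulators.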

[3] = Stat Signaling Pathway (AID 446; active = well fitted curve in either direction with a large enough effect, not every such curve was filed as active;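 also: ME-180 cervical cancer cells given 40 pM IL-6 alongside compound; SIE-controlled beta-lactamase reporter measured as 460/530 nm FRET emission ratio; % is scaled to controls: 0 for no effect and ±100 for the full control effect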); conditions: ME-180 SIE beta-lactamase reporter, IL-6 stimulated, 5 h; at 7.69 µM (top of the series) unless noted
In short: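 Screening format detects activators and inhibitors alike: ME-180 SIE-bla cells stimulated at 40 pM IL-6 for 5 hrs with compound, then dual-emission beta-lactamase read at 405 nm excitation.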

[4] = molecular target: 3',5'-cyclic-AMP phosphodiesterase 4B (Homo sapiens) (UniProt Q07343); test: qHTS Assay for Inhibitors of PDE-IV (AID 607; active = well fitted activation curve with a large enough effect in the main read-out, with a control signal flat, not every such curve was filed as active; also: % of control where 0% means no effect); conditions: HEK293 ACTOne CNG channel cells, membrane potential fluorescence; series mostly up to 22.9 µM
In short: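 The readout is membrane depolarisation from a cAMP-sensing CNG channel, detected with a potential dye at ex 535/em 590. Cells were HEK293-derived (endogenous PDE-IV) at 1000 cells/well, titrated up to 22.9 uM final.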

[5] = molecular target: ATP-dependent 6-phosphofructokinase (Trypanosoma brucei brucei) (UniProt O15648); test: qHTS Assay to Find Inhibitors of T. brucei phosphofructokinase: hit validation (AID 492961); also: % is scaled to controls: 0 for no effect and ±100 for the full control effect; conditions: T. brucei PFK, ADP-Glo luminescence; series mostly up to 51.4 µM
In short: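 Luminescence from ADP-Glo reports ADP generated as T. brucei PFK (1.25 nM) phosphorylates 0.5 mM fructose-6-phosphate using 0.1 mM ATP. Reactions ran 45 min at room temperature, pH 8.0.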

[6] = molecular target: Luciferin 4-monooxygenase (Photinus pyralis) (UniProt P08659); test: Biochemical firefly luciferase enzyme assay for NPC (AID 624030);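 also: purified P. pyralis luciferase at 10 nM with luciferin and ATP substrate; 0% = DMSO and -100% = full luciferase inhibition by PTC124 control; nearly all actives have a fitted effect of over 70% in size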; conditions: purified P. pyralis luciferase, luminescence, 5 min; series mostly up to 58.6 µM
In short: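 Purified P. pyralis luciferase at 10 nM in 50 mM Tris Acetate (final), luminescence read within 5 minutes of enzyme addition to compounds. Activity normalised to PTC124 versus DMSO; concentration-response curves classed by r2, magnitude and activity.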

[7] = S16 Schwann cell viability assay (CellTiter-Glo assay) (AID 624031); conditions: S16 rat Schwann cells viability, 24 h; series mostly up to 57.5 µM;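 also: native untransfected S16 rat Schwann cells; plate controls were DMSO-treated cells for no effect and cell-free wells for full effect; nearly all actives have a fitted effect of over 70% in size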
In short: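 Counter-screen for cytotoxicity: parental S16 rat Schwann cells lacking the PMP22 reporters, treated 24 h with compound, viability from cellular ATP by CellTiter-Glo luminescence, normalized to DMSO (0%) and no-cell wells.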

[8] = S16 Schwann cell PMP22 intronic element firefly luciferase assay (AID 624032); conditions: S16 rat Schwann cells, PMP22 element FLuc, 24 h; series mostly up to 57.5 µM;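 also: plate controls were DMSO for no effect and PTC124 positive control mean for full effect; nearly all actives have a fitted effect of over 30% in size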
In short: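 Rat S16 Schwann cells stably carrying firefly luciferase driven by a PMP22 intronic element, in 10% FBS, treated 24 h at 37 C. ONE-Glo luminescence normalized to PTC124 control and DMSO (0%); curves classed by r2, magnitude and activity.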

[9] = S16 Schwann cell PMP22 intronic element beta-lactamase assay (AID 624044; calls by dose curve;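 also: 0% = DMSO and -100% = potassium clavulanate positive control; nearly all actives have a fitted effect of over 15% in size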); conditions: S16 rat Schwann cells, PMP22 element beta-lactamase FRET, 24 h; series mostly up to 38.3 µM
In short: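 Rat S16 Schwann cells with beta-Lac driven by a PMP22 intronic element, compound-treated 24 h at 37 °C. LiveBLAzer FRET B/G read: 460 nm normalized to potassium clavulanate vs DMSO; 535 nm FRET as viability; concentration-effect curves classified.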

[10] = qHTS profiling for inhibitors of Plasmodium falciparum proliferation (AID 504749);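 also: 0% = DMSO vehicle and full inhibition = artemisinin control; nearly all actives have a fitted effect of over 60% in size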; conditions: P. falciparum in erythrocytes, SYBR Green DNA, 72 h, at 28.7 µM (top of the series)
In short: (§1)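 Readout was DNA-dye fluorescence from lysed cultures, ex 485/em 535 nm. Parasitized red cells had grown 72 h with compound; data scaled between 0.29 uM artemisinin and DMSO wells and corrected using vehicle-only plates.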

3D7 = test: as above; conditions: P. falciparum in erythrocytes, SYBR Green DNA, 72 h; series mostly up to 28.7 µM
In short: as §1

7G8 = test: as above; conditions: P. falciparum in erythrocytes, SYBR Green DNA, 72 h; series mostly up to 28.7 µM
In short: as §1

AA1029 = test: as above; conditions: P. falciparum in erythrocytes, SYBR Green DNA, 72 h; series mostly up to 28.7 µM
In short: as §1

AS120 = test: as above; conditions: P. falciparum in erythrocytes, SYBR Green DNA, 72 h; series mostly up to 28.7 µM
In short: as §1

ATS189 = test: as above; conditions: P. falciparum in erythrocytes, SYBR Green DNA, 72 h; series mostly up to 28.7 µM
In short: as §1

ATS95 = test: as above; conditions: P. falciparum in erythrocytes, SYBR Green DNA, 72 h; series mostly up to 28.7 µM
In short: as §1

C2A = test: as above; conditions: P. falciparum in erythrocytes, SYBR Green DNA, 72 h; series mostly up to 28.7 µM
In short: as §1

CP185 = test: as above; conditions: P. falciparum in erythrocytes, SYBR Green DNA, 72 h; series mostly up to 28.7 µM
In short: as §1

CP191 = test: as above; conditions: P. falciparum in erythrocytes, SYBR Green DNA, 72 h; series mostly up to 28.7 µM
In short: as §1

CP192 = test: as above; conditions: P. falciparum in erythrocytes, SYBR Green DNA, 72 h; series mostly up to 28.7 µM
In short: as §1

CP194 = test: as above; conditions: P. falciparum in erythrocytes, SYBR Green DNA, 72 h; series mostly up to 28.7 µM
In short: as §1

CP201 = test: as above; conditions: P. falciparum in erythrocytes, SYBR Green DNA, 72 h; series mostly up to 28.7 µM
In short: as §1

CP203 = test: as above; conditions: P. falciparum in erythrocytes, SYBR Green DNA, 72 h; series mostly up to 28.7 µM
In short: as §1

CP211 = test: as above; conditions: P. falciparum in erythrocytes, SYBR Green DNA, 72 h; series mostly up to 28.7 µM
In short: as §1

CP215 = test: as above; conditions: P. falciparum in erythrocytes, SYBR Green DNA, 72 h; series mostly up to 28.7 µM
In short: as §1

CP217 = test: as above; conditions: P. falciparum in erythrocytes, SYBR Green DNA, 72 h; series mostly up to 28.7 µM
In short: as §1

CP237 = test: as above; conditions: P. falciparum in erythrocytes, SYBR Green DNA, 72 h; series mostly up to 28.7 µM
In short: as §1

CP238 = test: as above; conditions: P. falciparum in erythrocytes, SYBR Green DNA, 72 h; series mostly up to 28.7 µM
In short: as §1

CP247 = test: as above; conditions: P. falciparum in erythrocytes, SYBR Green DNA, 72 h; series mostly up to 28.7 µM
In short: as §1

CP250 = test: as above; conditions: P. falciparum in erythrocytes, SYBR Green DNA, 72 h; series mostly up to 28.7 µM
In short: as §1

CP252 = test: as above; conditions: P. falciparum in erythrocytes, SYBR Green DNA, 72 h; series mostly up to 28.7 µM
In short: as §1

CP256 = test: as above; conditions: P. falciparum in erythrocytes, SYBR Green DNA, 72 h; series mostly up to 28.7 µM
In short: as §1

CP260 = test: as above; conditions: P. falciparum in erythrocytes, SYBR Green DNA, 72 h; series mostly up to 28.7 µM
In short: as §1

Chain of Luciferin 4-monooxygenase (Photinus pyralis) (P08659 whole entry, looked up): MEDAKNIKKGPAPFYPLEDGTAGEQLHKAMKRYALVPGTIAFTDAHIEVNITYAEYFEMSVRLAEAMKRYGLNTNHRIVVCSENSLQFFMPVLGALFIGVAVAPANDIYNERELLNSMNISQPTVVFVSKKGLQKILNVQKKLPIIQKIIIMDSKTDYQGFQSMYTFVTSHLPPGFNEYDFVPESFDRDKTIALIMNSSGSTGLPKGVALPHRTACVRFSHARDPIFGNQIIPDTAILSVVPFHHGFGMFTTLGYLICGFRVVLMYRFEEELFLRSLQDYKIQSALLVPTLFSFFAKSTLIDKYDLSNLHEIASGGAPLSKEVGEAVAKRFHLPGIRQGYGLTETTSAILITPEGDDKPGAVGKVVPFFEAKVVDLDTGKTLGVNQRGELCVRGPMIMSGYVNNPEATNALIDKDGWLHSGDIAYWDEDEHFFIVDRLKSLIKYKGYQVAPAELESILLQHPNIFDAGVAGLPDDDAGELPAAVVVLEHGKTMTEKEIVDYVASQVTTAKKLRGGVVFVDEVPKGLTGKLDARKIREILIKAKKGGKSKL
Chain of 3',5'-cyclic-AMP phosphodiesterase 4B (Homo sapiens) (Q07343 whole entry, looked up): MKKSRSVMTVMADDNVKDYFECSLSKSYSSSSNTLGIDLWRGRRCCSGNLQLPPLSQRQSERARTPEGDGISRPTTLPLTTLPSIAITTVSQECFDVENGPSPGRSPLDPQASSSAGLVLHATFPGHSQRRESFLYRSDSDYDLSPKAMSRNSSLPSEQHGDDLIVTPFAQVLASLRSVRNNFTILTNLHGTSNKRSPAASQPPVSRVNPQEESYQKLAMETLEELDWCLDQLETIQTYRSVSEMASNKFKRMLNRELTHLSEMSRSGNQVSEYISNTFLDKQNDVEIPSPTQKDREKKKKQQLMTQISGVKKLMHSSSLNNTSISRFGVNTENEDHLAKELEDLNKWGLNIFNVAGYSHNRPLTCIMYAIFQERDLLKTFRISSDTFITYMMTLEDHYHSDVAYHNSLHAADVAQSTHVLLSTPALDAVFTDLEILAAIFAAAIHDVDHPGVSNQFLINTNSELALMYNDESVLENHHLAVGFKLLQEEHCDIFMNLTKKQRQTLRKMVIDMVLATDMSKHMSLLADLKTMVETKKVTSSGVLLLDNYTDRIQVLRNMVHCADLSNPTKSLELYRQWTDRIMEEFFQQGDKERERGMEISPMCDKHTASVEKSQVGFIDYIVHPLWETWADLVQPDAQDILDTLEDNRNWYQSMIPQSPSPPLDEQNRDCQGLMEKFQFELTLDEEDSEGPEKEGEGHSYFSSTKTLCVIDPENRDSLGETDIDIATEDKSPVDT
Chain of ATP-dependent 6-phosphofructokinase (Trypanosoma brucei brucei) (O15648 whole entry, looked up): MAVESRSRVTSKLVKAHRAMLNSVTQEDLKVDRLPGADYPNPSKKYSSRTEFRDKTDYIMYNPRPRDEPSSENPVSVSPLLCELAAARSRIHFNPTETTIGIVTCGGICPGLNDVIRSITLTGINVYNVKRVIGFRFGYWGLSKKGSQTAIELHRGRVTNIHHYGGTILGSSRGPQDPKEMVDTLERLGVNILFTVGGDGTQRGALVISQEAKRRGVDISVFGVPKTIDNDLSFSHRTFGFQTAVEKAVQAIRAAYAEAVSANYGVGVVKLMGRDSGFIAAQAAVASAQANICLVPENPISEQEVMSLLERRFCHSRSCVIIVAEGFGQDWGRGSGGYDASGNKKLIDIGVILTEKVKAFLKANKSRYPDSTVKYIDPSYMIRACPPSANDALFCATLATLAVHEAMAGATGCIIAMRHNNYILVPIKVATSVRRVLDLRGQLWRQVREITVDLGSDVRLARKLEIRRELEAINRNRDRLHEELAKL
Chain of Lysosomal acid glucosylceramidase (Homo sapiens) (P04062 whole entry, looked up): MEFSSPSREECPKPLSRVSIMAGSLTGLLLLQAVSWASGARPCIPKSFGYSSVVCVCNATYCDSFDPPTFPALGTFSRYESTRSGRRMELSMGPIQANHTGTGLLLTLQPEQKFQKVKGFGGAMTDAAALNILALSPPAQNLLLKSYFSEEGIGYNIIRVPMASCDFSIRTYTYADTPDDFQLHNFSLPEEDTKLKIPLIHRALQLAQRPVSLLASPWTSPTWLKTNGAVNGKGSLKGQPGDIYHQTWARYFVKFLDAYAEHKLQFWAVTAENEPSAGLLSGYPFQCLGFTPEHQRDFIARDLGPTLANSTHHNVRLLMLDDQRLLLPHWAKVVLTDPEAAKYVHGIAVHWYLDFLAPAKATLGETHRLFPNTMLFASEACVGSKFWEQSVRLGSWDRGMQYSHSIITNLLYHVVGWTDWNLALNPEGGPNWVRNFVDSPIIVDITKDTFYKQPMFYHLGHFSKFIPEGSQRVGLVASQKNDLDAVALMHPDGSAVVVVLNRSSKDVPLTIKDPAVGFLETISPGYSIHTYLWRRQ

CN1[C@@H]2CC(OC(=O)[C@@H](CO)c3ccccc3)C[C@@H]1[C@H]1O[C@H]12 (some centres undefined)
inactive: Potency [1] > 11.4 µM | activity change, negative = inhibition [2] 20.3% | activity, negative = inhibition [3] 6.14% | Potency [4] | outcome [5] | outcome [6] | Potency [7] | Potency [8] | outcome [9] | activity, negative = inhibition ([10]; parasite line A) 11.4% | activity, negative = inhibition ([10]; parasite line B) 4.71% | Potency (3D7) | Potency (7G8) | Potency (AA1029) | Potency (AS120) | Potency (ATS189) | Potency (ATS95) | Potency (C2A) | Potency (CP185) | Potency (CP191) | Potency (CP192) | Potency (CP194) | Potency (CP201) | Potency (CP203) | Potency (CP211) | Potency (CP215) | Potency (CP217) | Potency (CP237) | Potency (CP238) | Potency (CP247) | Potency (CP250) | Potency (CP252) | Potency (CP256) | Potency (CP260)
